# From PubChem BioAssay (Tox21)
# Where “and” joins values, the source holds several entries; their conditions need not be identical. Equal entries are not always repeated. Inconclusive results are not listed. Entries that show only a call come without a potency. A structure can be active in one record and inactive in another. Calls of active or inactive are those of the source. The call rests on the fitted dose curve; in most records, active means well fitted curve in the direction sought with a large enough effect in the repeat runs; inconclusive means weak or mixed curves; inactive means no such curve, though single readings can be large; an effect the other way counts as inactive or inconclusive.
# Test system: not listed separately
# Assay: qHTS assay to identify small molecule agonists of the estrogen related receptor signaling pathway with the pleiotropic PPARgamma coactivator (PGC) (AID 1224823)
# Conditions: ERR/PGC reporter cell line, luciferase agonist mode; series mostly up to 46.1 µM
# Method in brief: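 Steps: plate PGC/ERR cells at 2,000 cells/well; incubate 6 h, 37 C/5% CO2; pin-transfer compounds (DMSO); incubate 18 h, 37 C; add One-Glo; 30 min RT; read luminescence.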
row,Compound,outcome
1,Nc1ncn([C@@H]2O[C@H](CO)[C@@H](O)[C@H]2O)c(=O)n1,inactive
2,CC(C(=O)O)c1cccc(C(=O)c2ccccc2)c1 (stereo unspecified),inactive
3,Cc1c(OCC(F)(F)F)ccnc1CS(=O)c1nc2ccccc2[nH]1 (stereo unspecified),inactive
4,Cn1cnc([N+](=O)[O-])c1Sc1ncnc2nc[nH]c12,inactive
5,CCCCc1oc2ccccc2c1C(=O)c1cc(I)c(OCCN(CC)CC)c(I)c1,inactive

# Test system: not listed separately
# Assay: qHTS assay to identify small molecule antagonists of the estrogen related receptor (ERR) signaling pathway from Tox21 library - cell viability counter screen (AID 1224834); further: nearly all actives have a fitted effect of over 30% in size; further: potency means the concentration at half of the fitted maximal effect
# Conditions: ERR reporter cells viability, CellTiter-Fluor, 17.5 h; series mostly up to 92.4 µM
# Method in brief: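 Viability readout (CellTiter-Fluor fluorescence, 30 min at 37 C) multiplexed with the ERR assay; cells treated 17.5 h at 37 C with compounds delivered in DMSO.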
row,Compound,Potency
1,COC(C)COC(C)COC(C)CO (stereo unspecified),inactive
2,C[C@]12CCC(=O)C=C1CC[C@@H]1[C@@H]2C(=O)C[C@@]2(C)[C@H]1CC[C@]2(O)C(=O)CO,inactive
3,Cc1cccc([N+](=O)[O-])c1C,inactive
4,CCC(C)c1ccccc1O (stereo unspecified),inactive
5,O=C(c1ccccc1)c1ccccc1O,inactive
6,Brc1cc(Oc2cc(Br)c(Br)c(Br)c2Br)c(Br)c(Br)c1Br,inactive
7,CC1=CC2C3CC(C=C3C)C2C1 (stereo unspecified),inactive
8,Nc1ncn([C@@H]2O[C@H](CO)[C@@H](O)[C@H]2O)c(=O)n1,2.17 µM (active) and 3.76 µM (active)
9,OC(CCl)CCl,inactive
10,CCC(C)CO (stereo unspecified),inactive
11,Cc1ccc2c(n1)Oc1ccc(C(C)C(=O)OCC(=O)N(C)C)cc1C2 (stereo unspecified),inactive
12,O=C(/C=C/c1ccccc1)OCc1ccccc1,inactive
13,C#C[C@]1(O)CC[C@H]2[C@@H]3CCc4cc(OC)ccc4[C@H]3CC[C@@]21C,inactive
14,Cc1cccc(N(C)C(=S)Oc2ccc3ccccc3c2)c1,inactive
15,CC(C(=O)O)c1cccc(C(=O)c2ccccc2)c1 (stereo unspecified),inactive
16,Cc1c(OCC(F)(F)F)ccnc1CS(=O)c1nc2ccccc2[nH]1 (stereo unspecified),inactive
17,Clc1nc(Cl)c(Cl)c(Cl)c1Cl,inactive
18,O=C(Nc1ccc(Cl)cc1)Nc1ccc(Cl)c(Cl)c1,12.1 µM (active) and 6.86 µM (active) and 18.8 µM (active)
19,O=CCc1ccccc1,inactive

row,Compound,Potency
1,OC1CCCCCCCCCCC1,inactive
2,OC[C@H]1O[C@@H]2O[C@H]3[C@H](O)[C@@H](O)[C@@H](O[C@H]4[C@H](O)[C@@H](O)[C@@H](O[C@H]5[C@H](O)[C@@H](O)[C@@H](O[C@H]6[C@H](O)[C@@H](O)[C@@H](O[C@H]7[C@H](O)[C@@H](O)[C@@H](O[C@H]8[C@H](O)[C@@H](O)[C@@H](O[C@H]1[C@H](O)[C@H]2O)O[C@@H]8CO)O[C@@H]7CO)O[C@@H]6CO)O[C@@H]5CO)O[C@@H]4CO)O[C@@H]3CO,inactive
3,CC(C)Oc1ccc2c(=O)c(-c3ccccc3)coc2c1,inactive
4,Cc1ccc(C)c(O)c1C,inactive
5,Cc1[nH]c(=O)c(C#N)cc1-c1ccncc1,inactive
6,CCCCC/C=C/C=C/C=O,inactive
7,c1ccncc1,inactive
8,Cc1cccc(C(=O)O)c1,inactive
9,CCCCC(CC)COCC1CO1 (stereo unspecified),inactive
10,O=C(COc1ccc(Cl)cc1)N1CCN(Cc2ccc3c(c2)OCO3)CC1,inactive
11,O=[N+]([O-])c1ccc2c(c1)Cc1ccccc1-2,inactive
12,CC(C)OB(OC(C)C)OC(C)C,inactive
13,CC(CCC(=O)O)(c1ccc(O)cc1)c1ccc(O)cc1,inactive
14,CCCCc1oc2ccccc2c1C(=O)c1cc(I)c(OCCN(CC)CC)c(I)c1,48.9 µM (active) and 29.8 µM (active)
15,CC(=O)C1(C)CC2=C(CCCC2(C)C)CC1C (stereo unspecified),inactive
16,CCOC(=O)C(C#N)=C(c1ccccc1)c1ccccc1,inactive
17,CC(C)(C)NC(=O)[C@H]1CC[C@H]2[C@@H]3CC[C@H]4NC(=O)C=C[C@]4(C)[C@H]3CC[C@]12C,inactive
18,C[C@]12CC[C@H]3[C@@H](CCC4=CC(=O)CC[C@@]43C)[C@@H]1CC[C@@H]2C(=O)CO,inactive
19,C=C(C)C(=O)OCCOC(=O)C(=C)C,inactive

# Molecular target: Luciferin 4-monooxygenase (Photinus pyralis) (UniProt P08659)
# Sequence (P08659 whole entry, looked up): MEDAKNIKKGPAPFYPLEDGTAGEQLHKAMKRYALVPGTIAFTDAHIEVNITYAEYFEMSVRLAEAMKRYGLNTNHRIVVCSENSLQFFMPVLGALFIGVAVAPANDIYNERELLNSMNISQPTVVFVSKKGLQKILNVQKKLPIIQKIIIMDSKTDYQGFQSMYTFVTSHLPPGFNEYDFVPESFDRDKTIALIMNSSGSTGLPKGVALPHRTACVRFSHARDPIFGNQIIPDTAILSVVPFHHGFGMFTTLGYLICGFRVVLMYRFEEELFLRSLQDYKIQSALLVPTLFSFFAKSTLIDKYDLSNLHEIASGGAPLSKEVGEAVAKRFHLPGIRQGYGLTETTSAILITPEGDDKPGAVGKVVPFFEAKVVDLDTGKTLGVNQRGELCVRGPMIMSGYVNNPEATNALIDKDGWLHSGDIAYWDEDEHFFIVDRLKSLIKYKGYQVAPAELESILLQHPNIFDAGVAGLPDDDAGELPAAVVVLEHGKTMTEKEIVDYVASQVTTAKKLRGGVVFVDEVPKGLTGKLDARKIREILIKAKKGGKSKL
# Assay: qHTS assay to identify small molecule inhibitors of firefly luciferase (AID 1224835); further: nearly all actives have a fitted effect of over 25% in size; further: potency means the concentration at half of the fitted maximal effect
# Conditions: purified P. pyralis luciferase, luminescence inhibition; series mostly up to 115 µM
# Method in brief: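 Quantitative HTS format; KM concentrations of both substrates. Purified P. pyralis FLuc activity quantified from luminescence images.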
row,Compound,Potency
1,COC(C)COC(C)COC(C)CO (stereo unspecified),inactive
2,C[C@]12CCC(=O)C=C1CC[C@@H]1[C@@H]2C(=O)C[C@@]2(C)[C@H]1CC[C@]2(O)C(=O)CO,inactive
3,Cc1cccc([N+](=O)[O-])c1C,inactive
4,CCC(C)c1ccccc1O (stereo unspecified),inactive
5,O=C(c1ccccc1)c1ccccc1O,inactive
6,Brc1cc(Oc2cc(Br)c(Br)c(Br)c2Br)c(Br)c(Br)c1Br,inactive
7,CC1=CC2C3CC(C=C3C)C2C1 (stereo unspecified),inactive
8,Nc1ncn([C@@H]2O[C@H](CO)[C@@H](O)[C@H]2O)c(=O)n1,inactive
9,OC(CCl)CCl,inactive
10,CCC(C)CO (stereo unspecified),inactive
11,Cc1ccc2c(n1)Oc1ccc(C(C)C(=O)OCC(=O)N(C)C)cc1C2 (stereo unspecified),17.4 µM (active) and 15.5 µM (active)
12,O=C(/C=C/c1ccccc1)OCc1ccccc1,17.8 µM (active) and 9.77 µM (active)
13,C#C[C@]1(O)CC[C@H]2[C@@H]3CCc4cc(OC)ccc4[C@H]3CC[C@@]21C,inactive
14,Cc1cccc(N(C)C(=S)Oc2ccc3ccccc3c2)c1,inactive
15,Cc1c(OCC(F)(F)F)ccnc1CS(=O)c1nc2ccccc2[nH]1 (stereo unspecified),35.6 µM (active) and inactive
16,Clc1nc(Cl)c(Cl)c(Cl)c1Cl,inactive
17,Cn1cnc([N+](=O)[O-])c1Sc1ncnc2nc[nH]c12,inactive
18,O=C(Nc1ccc(Cl)cc1)Nc1ccc(Cl)c(Cl)c1,5.62 µM (active) and 10 µM (active) and 9.77 µM (active)
19,O=CCc1ccccc1,inactive

row,Compound,Potency
1,OC1CCCCCCCCCCC1,inactive
2,OC[C@H]1O[C@@H]2O[C@H]3[C@H](O)[C@@H](O)[C@@H](O[C@H]4[C@H](O)[C@@H](O)[C@@H](O[C@H]5[C@H](O)[C@@H](O)[C@@H](O[C@H]6[C@H](O)[C@@H](O)[C@@H](O[C@H]7[C@H](O)[C@@H](O)[C@@H](O[C@H]8[C@H](O)[C@@H](O)[C@@H](O[C@H]1[C@H](O)[C@H]2O)O[C@@H]8CO)O[C@@H]7CO)O[C@@H]6CO)O[C@@H]5CO)O[C@@H]4CO)O[C@@H]3CO,inactive
3,CC(C)Oc1ccc2c(=O)c(-c3ccccc3)coc2c1,1.38 µM (active) and 1.55 µM (active)
4,Cc1ccc(C)c(O)c1C,inactive
5,Cc1[nH]c(=O)c(C#N)cc1-c1ccncc1,inactive
6,CCCCC/C=C/C=C/C=O,inactive
7,c1ccncc1,inactive
8,Cc1cccc(C(=O)O)c1,inactive
9,CCCCC(CC)COCC1CO1 (stereo unspecified),inactive
10,O=C(COc1ccc(Cl)cc1)N1CCN(Cc2ccc3c(c2)OCO3)CC1,inactive
11,O=[N+]([O-])c1ccc2c(c1)Cc1ccccc1-2,inactive
12,CC(C)OB(OC(C)C)OC(C)C,inactive
13,CC(CCC(=O)O)(c1ccc(O)cc1)c1ccc(O)cc1,inactive
14,CCCCc1oc2ccccc2c1C(=O)c1cc(I)c(OCCN(CC)CC)c(I)c1,inactive
15,CC(=O)C1(C)CC2=C(CCCC2(C)C)CC1C (stereo unspecified),inactive
16,CCOC(=O)C(C#N)=C(c1ccccc1)c1ccccc1,inactive
17,CC(C)(C)NC(=O)[C@H]1CC[C@H]2[C@@H]3CC[C@H]4NC(=O)C=C[C@]4(C)[C@H]3CC[C@]12C,inactive
18,C[C@]12CC[C@H]3[C@@H](CCC4=CC(=O)CC[C@@]43C)[C@@H]1CC[C@@H]2C(=O)CO,inactive
19,C=C(C)C(=O)OCCOC(=O)C(=C)C,inactive
